Compound activity as filed in PubChem BioAssay.
Hits are enriched below; roughly 18% of the tested compounds scored in any of these assays.
TDP1 cell noCPT = qHTS for Inhibitors of human tyrosyl-DNA phosphodiesterase 1 (TDP1): qHTS in cells in absence of CPT; AID 686978, 2013; 15% of 420,000 active; DT40 Tdp1-/- hTDP1 cells, no CPT, ATP luminescence, 48 h; Potency, µM (doses to about 46.2 µM), without a hit: top-dose activity change, negative = growth inhibition, hits mostly inhibitors; further: potency means the concentration at half of the fitted maximal effect; on the % scale 0 is the no-effect control and ±100 the full control effect; nearly all actives have a fitted effect of over 55% in size
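A cellular qHTS used chicken DT40 cells lacking endogenous Tdp1 but carrying stably transfected human TDP1. Compounds were applied without camptothecin, and cell growth kinetics were judged by ATP-dependent luminescence after ≥48 hr.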
DT40 TDP1 CPT = qHTS for Inhibitors of human tyrosyl-DNA phosphodiesterase 1 (TDP1): qHTS in cells in presence of CPT. chicken DT40 Tdp1-/-;hTDP1 cells + 20 nM CPT, ATP luminescence, 48 h. Potency, µM (doses to about 46.2 µM), inactives show at the top dose activity change, negative = growth inhibition, hits mostly inhibitors. 12% of 420,000 active. AID 686979, 2013; further: potency means the concentration at half of the fitted maximal effect; on the % scale 0 is the no-effect control and ±100 the full control effect; nearly all actives have a fitted effect of over 55% in size
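Chicken DT40 Tdp1-/- cells complemented with human TDP1, 400 cells/well, exposed to compounds plus 20 nM camptothecin for at least 48 h at 37 C; viability read as ATP content by CellTiter-Glo luminescence.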
IL-1B inflam inh = qHTS for Inhibitors of Inflammasome Signaling: IL-1-beta AlphaLISA Primary Screen | THP-1 LPS/ATP IL-1B secretion, AlphaLISA, 16 h; stronger effect = lower value | activity change, % at 57.5 µM | 4.7% of 360,000 active; in the data active means activity change below about -50%; inconclusive means mostly about -30% to -49%; further: on the % scale 0 is the no-effect control and ±100 the full control effect
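Secreted IL-1B measured by AlphaLISA bead assay after 16 h compound exposure of THP-1 cells; compounds (final up to 57.5 uM) added 1 h before LPS (250 ng/mL) and ATP (1.25 mM) stimulation; lower signal means less secretion.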
TGFb inhibitor = qHTS for Inhibitors of TGF-b. 1.2% of 410,000 active. Potency, µM (highest dose often 46.1 µM), without a hit: top-dose activity, negative = inhibition, hits mostly inhibitors. HepG2 CAGA-GFP TGF-b/SMAD3 reporter, GFP fluorescence, 18 h; TGF-beta stimulated, 500 pg/mL final; further: potency means the concentration at half of the fitted maximal effect; on the % scale 0 is the no-effect control and ±100 the full control effect; nearly all actives have a fitted effect of over 65% in size
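Inhibition of TGF-beta-driven CAGA-GFP reporter expression in HEPG2 cells is measured by cellular GFP fluorescence after 18 h stimulation with 500 pg/mL recombinant TGF-beta in 1% FBS medium at 37 degrees C.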
TDP1 block = qHTS Assay for Inhibitors of Tyrosyl-DNA Phosphodiesterase (TDP1); Tyrosyl-DNA phosphodiesterase 1 (Homo sapiens), Q9NUW8; recombinant TDP1, AlphaScreen DNA substrate cleavage; Potency, µM (doses to about 130 µM), without a hit: at the highest dose activity change, negative = inhibition, most hits filed as inhibitors; 0.28% of 350,000 active; AID 485290, 2010; further: potency means the concentration at half of the fitted maximal effect; on the % scale 0 is the no-effect control and ±100 the full control effect; nearly all actives have a fitted effect of over 40% in size
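Compounds were preincubated with Tdp1 (1 nM final) for 15 min at room temperature before substrate (15 nM final) started a 5 min reaction; beads (10 ug/ml final) were then added for 10 min before AlphaScreen detection.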
HepG2 tox = qHTS for Inhibitors of TGF-b: Cytotox Counterscreen | HepG2 CAGA-GFP viability, ATP luminescence, 18 h | Potency, µM (top dose mostly 46.1 µM), inactives show at the top dose activity change, negative = cytotoxicity, hits mostly cytotoxic | 0.76% of 410,000 active; further: potency means the concentration at half of the fitted maximal effect
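HepG2 CAGA-GFP cells (1000/well, DMEM with 1% FBS) received compound, then TGF-beta at 500 pg/mL final, and were incubated 18 hours at 37 degrees C. Viability was read by CellTiter-Glo luminescence. Media-only wells were set as complete cell-killing and DMSO as no toxicity.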
The depositor's hits bear a star; ? = inconclusive; . = no result given. Unless noted, the call rests on the fitted dose curve; in most records, active means well fitted curve in the direction sought with a large enough effect; inconclusive means small, poorly fitted or top-dose-only effect, or another doubt; inactive means no such curve, though single readings can be large; an effect the other way counts as inactive or inconclusive.

SMILES	TDP1 cell noCPT	DT40 TDP1 CPT	IL-1B inflam inh	TGFb inhibitor	TDP1 block	HepG2 tox
O=C(Cc1ccccc1Cl)NCc1cccnc1	11.2%	5.6%	13.2	0.9%	.	-33.5%
Cc1cc(CNC(=O)c2ccc3c(c2)OCO3)c2ccccc2n1	4.61µM*	7.31µM*	103.8	-22.4%	5.1%	-21.7%
Cc1ccc(/C=C/c2onc(C)c2S(=O)(=O)N2CCC(C(=O)N3CCN(c4ccccc4F)CC3)CC2)cc1	2.59µM*	20.6µM*	.	0.0%	5.3%	1.7%
CCCCCC/C=N/Nc1nnc(Cc2ccccc2)c(=O)[nH]1	0.7%	5.7%	5.9	1.4%	.	5.4%
CCOc1ccccc1N1CCN(C(=O)c2ccc(OCC(=O)N3CCOCC3)c(OC)c2)CC1	20.8%	-20.3%	17.7	14.3%	3.4%	16.8%
CC1=C(C(=O)N2CCCCCC2)CC(CC(=O)NCCN2CCOCC2)C(=O)N1Cc1ccc(F)cc1 (stereo not drawn)	-4.4%	-9.8%	12.1	.	.	.
O=C(C1CC(=O)N(c2ccc(Cl)cc2)C1)N1CCC(c2nc3ccccc3[nH]2)CC1 (stereo not drawn)	?	?	-23.9	0.0%	12.6%	0.5%
Cc1nn(Cc2ccc(Cl)cc2)c(C)c1NC(=O)CSc1nc2c(c(C(F)(F)F)n1)CCc1ccccc1-2	?	?	-11.6	-23.3%	5.2%	0.631µM*
O=C(CCCn1c(=O)[nH]c2ccsc2c1=O)N1CCN(c2ccc(Cl)cc2)CC1	?	?	.	-37.4%	2.9%	-1.0%
C=CCSc1nnc2n(CCc3ccccc3)c(=O)c3c4c(sc3n12)COC(C)(C)C4	?	23.1µM*	-12.4	-0.9%	-1.8%	-34.6%
Cc1ccc(CN2C(=O)C(O)(CC(=O)c3ccc(C)cc3)c3ccccc32)cc1 (stereo not drawn)	2.59µM*	5.8µM*	.	.	.	-24.4%
O=C(Nc1nccs1)c1nc[nH]c1C(=O)NCc1ccccc1	0.1%	11.5%	-14.0	-11.8%	-8.5%	-7.0%
O=C(c1ccc(Br)cc1)c1cc2ccc(O)cc2oc1=O	16.4µM*	?	-14.5	-10.6%	.	1.8%
CC(C)(C)n1ncc2c(=O)n(Cc3cc(F)ccc3Cl)cnc21	.	.	.	-2.6%	.	-1.1%
CSc1ccc(-c2sc(Nc3ccccc3)n[n+]2-c2ccc(F)cc2)cc1	23.1µM*	11.6µM*	25.7	2.9%	.	-6.3%
Cc1ccc([N+](=O)[O-])cc1NC(=O)Cc1ccc(F)cc1	0.6%	-14.2%	-16.1	-6.5%	5.4%	-65.2%
COc1cc(OC)c(NS(=O)(=O)c2ccc(Cl)c(C(=O)OC(C)C(=O)N3CCCC3)c2)cc1Cl (stereo not drawn)	20.6µM*	18.4µM*	-1.9	?	3.4%	-2.3%
Cc1nn(-c2nc3ccccc3[nH]2)c(=O)c2ccccc12	2.06µM*	1.84µM*	-15.8	-1.0%	-6.0%	3.16µM*
Cc1cc(NC(=O)CN2C(=O)c3cccnc3Sc3ccccc32)ccc1Br	23.1µM*	?	.	-9.3%	3.2%	-28.2%
CCn1c(/N=C/c2ccccc2NS(=O)(=O)c2ccc(C)cc2)nc2ccccc21	?	29.1µM*	-9.9	?	0.0%	5.4%
O=C(N/N=C/c1cc(Br)ccc1O)C(c1ccncc1)N1CCOCC1 (stereo not drawn)	8.2µM*	4.11µM*	89.7	?	-5.6%	21.6%
Cc1occc1C(=O)N/N=C/C(Br)=C/c1ccccc1	11.6µM*	9.2µM*	-78.4*	-4.2%	7.1%	-5.9%
